From PubChem BioAssay
Where “and” joins values, the source holds several entries; their conditions need not be identical. Equal values may be shown once. Calls of active or inactive are those of the source.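 How the source made its calls, unless noted: active means thallium flux through the channel raised or lowered by more than 3 SD from vehicle-only wells, actives on both sides; inactive means the rest.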

Columns and labels:
[1] = target: 6-phosphogluconate dehydrogenase, decarboxylating (Homo sapiens) (UniProt P52209); test: 6PGD enzyme inhibitors, primary screen, biochemical, human, recombinant enzyme, NADPH absorbance (AID 1159550;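 active means at least 20% inhibition of 6-phosphogluconate dehydrogenase activity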); details: recombinant 6PGD, NADPH absorbance 341 nm; at 10 µM; stronger effect = higher value
Sequence of 6-phosphogluconate dehydrogenase, decarboxylating (Homo sapiens) (P52209 whole entry, looked up): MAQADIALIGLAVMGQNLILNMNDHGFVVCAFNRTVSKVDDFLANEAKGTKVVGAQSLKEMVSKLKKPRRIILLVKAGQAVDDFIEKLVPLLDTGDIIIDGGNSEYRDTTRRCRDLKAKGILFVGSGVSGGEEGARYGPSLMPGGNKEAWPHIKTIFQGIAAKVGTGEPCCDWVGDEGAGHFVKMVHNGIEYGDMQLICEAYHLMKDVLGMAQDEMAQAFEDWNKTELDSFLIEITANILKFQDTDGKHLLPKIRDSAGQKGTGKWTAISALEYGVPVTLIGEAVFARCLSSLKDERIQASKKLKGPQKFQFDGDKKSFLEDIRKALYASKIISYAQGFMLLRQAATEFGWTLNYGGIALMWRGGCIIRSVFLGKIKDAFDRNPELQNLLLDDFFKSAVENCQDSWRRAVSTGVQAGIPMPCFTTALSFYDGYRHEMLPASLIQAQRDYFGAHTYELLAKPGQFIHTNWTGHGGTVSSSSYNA

[2] = differential killing of epithelial or mesenchymal cells, primary screen, imaging, PC-3E GFP, TEM4-18 mCherry, co-culture (AID 1345086;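 active means compounds killing one labelled cell type while sparing the other, by normalised counts and ratio limits, not self-fluorescent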;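 on all read-outs here: cells exposed to compound for 72 h before imaging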;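 on red/green cell ratio (normalised): normalised mesenchymal count divided by normalised epithelial count so high means epithelial killing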); details: imaging cell counts, at 1 µM; for red/green cell ratio (normalised): actives lie on both sides, counts scaled to control wells, 1 = unselective
[3] = liver-stage malaria parasite growth inhibition, primary screen, cell-based, HepG2, luciferase luminescence, HepG2 viability (AID 624349; in the data active means parasite load remaining mostly below about 12%, no sharp cut-off; inactive means mostly above about 10%;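 further: 100% = mean of DMSO negative control wells on the same plate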); details: P. berghei liver stage in HepG2, luciferase luminescence, concentration not given here; parasite load remaining: stronger effect = lower value; viability: measured here: HepG2 viability without parasites
[4] = Cy5 fluorescence interference with SSB-bound oligo, artefact control for HCV NS3 helicase inhibitor project, biochemical, NIH Clinical Collection, E. coli SSB (AID 743268; call rule not given here)
[5] = tested on: Hepatitis C virus NS3 helicase; test: HCV NS3 helicase inhibitors, primary screen, biochemical, fluorescence polarization, NIH Clinical Collection (AID 743270; call rule not given here); details: NS3 helicase binding to Cy5-dT15 DNA, stronger effect = higher value, concentration not given here
[6] = target: Single-stranded DNA-binding protein (Escherichia coli (strain K12)) (UniProt P0AGE0); test: E. coli SSB displacement from DNA, counter-screen for HCV NS3 helicase inhibitor project, biochemical, fluorescence polarization, NIH Clinical Collection (AID 743271; in the data active means inhibition above about 28%); details: stronger effect = higher value, concentration not given here
[7] = fluorescence interference in NS3h assay format, artefact control for HCV NS3 helicase inhibitor project, biochemical, NIH Clinical Collection (AID 743272; call rule not given here;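 further: HCV NS3 helicase with a Cy5 labelled single stranded DNA probe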); details: fluorescence interference counterscreen, stronger effect = lower value
[8] = modulation of C. elegans fzo-1 (AID 1259413; call rule not given here;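 further: fzo-1 mutant C. elegans worms in liquid wells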); details: C. elegans fzo-1 modulator screen, mean read-out; stronger effect = higher value
[9] = sensitizers of A549 cells to miR-34 induction, primary screen, imaging, A549 dox-inducible miR-34, nuclei and caspase counts (AID 1347080;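 active means compounds whose cell count with miR-34 switched on is under 0.7 times the count with it off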); details: A549 miR-34 inducible, Hoechst nuclei count, 48 h
[10] = survival rescue of mitochondrial mutant cells in low glucose, primary screen, MELAS cybrids, Rieske KO mouse fibroblasts, CellTiter-Glo (AID 1508586;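 active means mean z-score across replicates of 1.96 or higher in either the MELAS or the Rieske mutant cell line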;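 further: z relative to plate mean and SD of compound and empty wells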)
[11] = viability rescue of complex I mutant cybrids, primary screen, cell-based, galactose medium, ATP luminescence (AID 1645843;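 active means z-score of at least 1.8 in each of two replicates, scored against plate mean and spread of sample wells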;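 further: positive z means more ATP and so rescue of galactose-driven cybrid death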); details: complex I mutant cybrid cells, 72 h, stronger effect = higher value
F380Y = test: modulators of BK channel variants, profiling panel, selectivity assay, cell-based, U2OS BacMam, thallium flux, beta subunits (AID 1259406); details: at 30 µM;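 further: initial slope of Thallos dye fluorescence rise after thallium is added; log ratio against the mean of 0.3% DMSO vehicle wells on the same plate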
F380Y/beta2Delta = test: as above; details: at 30 µM
[12] = target: Calcium-activated potassium channel subunit alpha-1 (Homo sapiens) + Leucine-rich repeat-containing protein 26 (Homo sapiens) (UniProt Q12791+Q2I0M4); test: as above; details: F380Y/Slo1WT/gamma1, at 30 µM
Sequence of Calcium-activated potassium channel subunit alpha-1 (Homo sapiens) + Leucine-rich repeat-containing protein 26 (Homo sapiens) (Q2I0M4 whole entry, looked up, one chain of several): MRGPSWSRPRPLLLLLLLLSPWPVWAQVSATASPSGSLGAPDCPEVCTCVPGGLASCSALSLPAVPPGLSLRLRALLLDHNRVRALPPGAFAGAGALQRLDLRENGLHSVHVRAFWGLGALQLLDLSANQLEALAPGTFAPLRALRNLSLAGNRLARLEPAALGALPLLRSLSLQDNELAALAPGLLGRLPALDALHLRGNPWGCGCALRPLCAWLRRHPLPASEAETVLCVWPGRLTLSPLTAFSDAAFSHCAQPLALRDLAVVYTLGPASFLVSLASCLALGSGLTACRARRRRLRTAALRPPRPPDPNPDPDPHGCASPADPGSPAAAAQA

R275C = test: as above; details: at 30 µM
R275C/beta1 = test: as above; details: at 30 µM
R275C/beta2Delta = test: as above; details: at 30 µM
[13] = target: NAD(+) hydrolase SARM1 (Homo sapiens) (UniProt Q6SZW1); test: SARM1 TIR NADase inhibitors, cell lysate, NAD-Glo luminescence (AID 1508614;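 active means compound whose remaining NAD level is above about 45 nM, limit read from the data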); details: SAM-TIR HEK293T lysate NADase, at 1 µM, stronger effect = higher value
Sequence of NAD(+) hydrolase SARM1 (Homo sapiens) (Q6SZW1 whole entry, looked up, the tested form may be a part): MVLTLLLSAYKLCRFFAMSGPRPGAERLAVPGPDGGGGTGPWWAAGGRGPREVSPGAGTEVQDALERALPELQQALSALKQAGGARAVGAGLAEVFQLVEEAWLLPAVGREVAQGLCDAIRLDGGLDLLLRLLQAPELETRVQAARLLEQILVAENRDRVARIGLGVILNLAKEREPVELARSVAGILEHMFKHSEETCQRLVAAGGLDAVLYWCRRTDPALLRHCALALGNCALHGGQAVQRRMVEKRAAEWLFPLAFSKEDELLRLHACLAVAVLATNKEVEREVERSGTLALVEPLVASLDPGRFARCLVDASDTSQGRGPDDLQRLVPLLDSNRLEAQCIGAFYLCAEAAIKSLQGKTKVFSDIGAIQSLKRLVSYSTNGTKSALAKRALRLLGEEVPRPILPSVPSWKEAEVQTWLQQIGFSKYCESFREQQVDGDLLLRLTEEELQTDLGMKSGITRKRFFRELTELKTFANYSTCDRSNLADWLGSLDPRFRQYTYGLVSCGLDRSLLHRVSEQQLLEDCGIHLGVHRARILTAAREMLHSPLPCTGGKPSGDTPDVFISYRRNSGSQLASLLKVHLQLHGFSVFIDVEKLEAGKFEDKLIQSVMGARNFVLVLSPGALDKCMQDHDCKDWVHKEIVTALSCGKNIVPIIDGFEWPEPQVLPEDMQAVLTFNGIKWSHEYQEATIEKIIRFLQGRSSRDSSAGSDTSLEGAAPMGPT

[14] = target: Mitogen-activated protein kinase 7 (Homo sapiens) (UniProt Q13164); test: ERK5 transactivation activators in reporter cells, primary screen, cell-based, HTS (AID 1508626;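 active means luciferase signal above three times the same-plate solvent-only control wells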;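 further: luciferase driven by Gal4-ERK5 fusion binding five Gal4 sites before minimal TATA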); details: HeLa Gal4-ERK5 transactivation, 18 h, at 5 µM, stronger effect = higher value
Sequence of Mitogen-activated protein kinase 7 (Homo sapiens) (Q13164 whole entry, looked up, the tested form may be a part): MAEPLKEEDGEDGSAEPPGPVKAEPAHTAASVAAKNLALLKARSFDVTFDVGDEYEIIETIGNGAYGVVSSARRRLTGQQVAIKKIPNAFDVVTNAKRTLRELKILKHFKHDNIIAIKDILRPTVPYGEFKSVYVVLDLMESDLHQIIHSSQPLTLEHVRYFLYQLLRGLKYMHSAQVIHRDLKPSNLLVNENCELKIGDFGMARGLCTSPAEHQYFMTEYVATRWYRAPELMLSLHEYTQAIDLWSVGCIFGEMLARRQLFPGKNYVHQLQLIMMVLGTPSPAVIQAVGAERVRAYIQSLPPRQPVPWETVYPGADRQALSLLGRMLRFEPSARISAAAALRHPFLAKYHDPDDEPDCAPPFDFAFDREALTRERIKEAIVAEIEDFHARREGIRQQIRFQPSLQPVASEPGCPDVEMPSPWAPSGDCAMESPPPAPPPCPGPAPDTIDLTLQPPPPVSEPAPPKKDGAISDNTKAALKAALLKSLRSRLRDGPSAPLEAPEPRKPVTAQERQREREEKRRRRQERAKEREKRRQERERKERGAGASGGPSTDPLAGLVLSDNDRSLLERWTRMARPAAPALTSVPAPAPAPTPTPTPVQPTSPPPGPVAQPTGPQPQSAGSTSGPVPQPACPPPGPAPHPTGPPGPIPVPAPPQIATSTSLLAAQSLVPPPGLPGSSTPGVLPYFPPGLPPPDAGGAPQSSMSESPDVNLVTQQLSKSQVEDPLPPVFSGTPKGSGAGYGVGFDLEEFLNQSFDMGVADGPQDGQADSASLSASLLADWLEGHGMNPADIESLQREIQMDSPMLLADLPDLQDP

[15] = measured here: epithelial PC-3E GFP cell survival
[16] = measured here: mesenchymal TEM4-18 mCherry cell survival
[17] = stronger effect = lower value, cell number ratio, induced over uninduced
[18] = measured here: relative caspase fold change +Dox/-Dox
[19] = measured here: total cells with miR-34 induction, stronger effect = lower value
[20] = measured here: total cells without miR-34 induction
[21] = MELAS cybrid survival, CellTiter-Glo 48 h, stronger effect = higher value
[22] = Rieske KO mouse fibroblast survival, CellTiter-Glo 72 h

COc1cc(OC)c2c(=O)cc(-c3ccccc3)oc2c1
1.06: normalised cell number [2, 15]
1.01: normalised cell number [2, 16]
inactive: inhibition [1] 13.7% | red/green cell ratio (normalised) [2] 0.95

CC(C)[N+]1(C)C2CCC1CC(OC(=O)C(CO)c1ccccc1)C2 (stereo unspecified)
10300 and 7770 and 8120: cell count [9, 19]
-0.136: z-score [10, 22]
0.608 and 0.704 and 0.785: fold change [9, 18]
inactive: parasite load remaining [3] 58.8% and 74.5% | fluorescence ratio [4] 1.07 | inhibition [5] -3.18% | inhibition [6] -3.53% | fluorescence ratio [7] 1.02 | inhibition [1] 11.9% | mean signal [8] 254 | fold change [9, 17] 0.921 and 0.934 and 0.97 | z-score [10, 21] 0.162 | z-score [11] 0.14 and 0.88 | log fold change Tl+ flux (F380Y) 0.00902 | log fold change Tl+ flux (F380Y/beta2Delta) -0.00601 | log fold change Tl+ flux [12] 0.0518 | log fold change Tl+ flux (R275C) 0.0409 | log fold change Tl+ flux (R275C/beta1) -0.0331 | log fold change Tl+ flux (R275C/beta2Delta) 0.000928
11100 and 8310 and 8370: cell count [9, 20]
98.1% and 77.4%: viability [3]

CNCCC=C1c2ccccc2CCc2ccccc21
-0.307: z-score [10, 22]
active: log fold change Tl+ flux (F380Y) 0.169 | log fold change Tl+ flux (F380Y/beta2Delta) 0.217 | log fold change Tl+ flux (R275C/beta1) 0.165 | log fold change Tl+ flux (R275C/beta2Delta) 0.126
inactive: fluorescence ratio [4] 1.02 | inhibition [5] -5.91% | inhibition [6] -4.29% | fluorescence ratio [7] 0.99 | inhibition [1] -10.4% | mean signal [8] 233 | red/green cell ratio (normalised) [2] 1.12 | z-score [10, 21] -0.337 | remaining NAD [13] 10 nM | luciferase signal [14] 120 AU | z-score [11] -1.28 and -1.35 | log fold change Tl+ flux [12] 0.00764 | log fold change Tl+ flux (R275C) 0.0226
1.12: normalised cell number [2, 15]
1.26: normalised cell number [2, 16]

CC[C@H](/C=C/C(C)C1CCC2C3CCC4=CC(=O)CC[C@]4(C)C3CC[C@]12C)C(C)C (stereo partly specified)
inactive: inhibition [1] 11.4% | red/green cell ratio (normalised) [2] 0.98
0.97: normalised cell number [2, 16]
0.99: normalised cell number [2, 15]

COc1ccc2c3c1O[C@H]1C[C@@H](O)C=C[C@@]31CCN(C)C2
0.459 and -0.846: z-score [10, 22]
1: normalised cell number [2, 15]
1.15: normalised cell number [2, 16]
inactive: fluorescence ratio [4] 1.03 | inhibition [5] -2.77% | inhibition [6] -3.95% | fluorescence ratio [7] 1 | inhibition [1] 6.78% | mean signal [8] 226 | red/green cell ratio (normalised) [2] 1.15 | z-score [10, 21] 0.162 and -0.253 | remaining NAD [13] 10 nM | luciferase signal [14] 64 AU | z-score [11] 0.28 and 0.575 | log fold change Tl+ flux (F380Y) 0.0204 | log fold change Tl+ flux (F380Y/beta2Delta) 0.0272 | log fold change Tl+ flux [12] -0.0208 | log fold change Tl+ flux (R275C) 0.0192 | log fold change Tl+ flux (R275C/beta1) -0.00593 | log fold change Tl+ flux (R275C/beta2Delta) 0.0478

CC1(C)SC2C(NC(=O)COc3ccccc3)C(=O)N2C1C(=O)O (stereo unspecified)
inactive: parasite load remaining [3] 83.2% | inhibition [5] -3.18% | inhibition [6] -5.05% | fluorescence ratio [7] 1.01 | inhibition [1] 3.81% | mean signal [8] 260 | fold change [9, 17] 0.993 | z-score [11] 1.5 | log fold change Tl+ flux (F380Y) -0.00633 | log fold change Tl+ flux (F380Y/beta2Delta) 0.0322 | log fold change Tl+ flux [12] -0.0109 | log fold change Tl+ flux (R275C) 0.00635 | log fold change Tl+ flux (R275C/beta1) 0.0123 | log fold change Tl+ flux (R275C/beta2Delta) -0.0109
1.37: fold change [9, 18]
11100: cell count [9, 20]
94.2%: viability [3]
11000: cell count [9, 19]
active: fluorescence ratio [4] 0.71

C#C[C@]1(O)CC[C@H]2[C@@H]3CCC4=CC(=O)CC[C@@H]4[C@H]3CC[C@@]21C
0.0145 and -0.237: z-score [10, 22]
3.48 and 0.712 and 1.56: fold change [9, 18]
9490 and 9470 and 10100: cell count [9, 20]
inactive: fluorescence ratio [4] 0.96 | inhibition [5] 1.36% | inhibition [6] 3.34% | fluorescence ratio [7] 0.96 | inhibition [1] -1.74% | fold change [9, 17] 0.992 and 0.97 and 0.797 | z-score [10, 21] 0.108 and 0.243 | remaining NAD [13] 10 nM | luciferase signal [14] 48 AU | z-score [11] -0.71 and 0.54 | log fold change Tl+ flux (F380Y) 0.0234 | log fold change Tl+ flux (F380Y/beta2Delta) 0.0279 | log fold change Tl+ flux [12] 0.0181 | log fold change Tl+ flux (R275C) 0.0301 | log fold change Tl+ flux (R275C/beta1) 0.0324 | log fold change Tl+ flux (R275C/beta2Delta) 0.062
9410 and 9190 and 8090: cell count [9, 19]

CON=C(C(=O)NC1C(=O)N2C(C(=O)O)=C(COC(C)=O)CSC12)c1csc(N)n1 (stereo unspecified)
active: inhibition [6] 36.1%
inactive: parasite load remaining [3] 73.2% | fluorescence ratio [4] 1.03 | inhibition [5] 4.09% | fluorescence ratio [7] 1.03 | inhibition [1] -1.56% | fold change [9, 17] 0.991 | z-score [11] 0.145 | log fold change Tl+ flux (F380Y) -0.0263 | log fold change Tl+ flux (F380Y/beta2Delta) 0.0186 | log fold change Tl+ flux [12] -0.0048 | log fold change Tl+ flux (R275C) 0.0263 | log fold change Tl+ flux (R275C/beta1) -0.0272 | log fold change Tl+ flux (R275C/beta2Delta) -0.0298
130%: viability [3]
11500: cell count [9, 20]
2.86: fold change [9, 18]
11400: cell count [9, 19]
